According to PubChem BioAssay:
“And” between values parts separate entries of the source, which are not always exact repeats. Equal entries are not always repeated. The source made the active and inactive calls.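 How the source made its calls, unless noted: active means compounds whose cell count with miR-34 switched on is under 0.7 times the count with it off; inactive means the rest.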

Experiments:
[1] = test system: Aerobactin synthetase IucA (Klebsiella pneumoniae); assay: inhibition of K. pneumoniae IucA enzyme – biochemical, Tocris library, absorbance (AID 1345561; call rule not given here;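 further: 100% = enzyme without compound and 0% = no enzyme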); conditions: purified IucA enzyme assay, absorbance (OD) read-out; stronger effect = lower value;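 tested at 8 µM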
[2] = viability loss with induced miR-34 in A549 – imaging, A549 dox-inducible miR-34, nuclei and caspase counts, primary screen (AID 1347080); conditions: A549 miR-34 inducible, Hoechst nuclei count, 48 h
[3] = galactose survival enhancers in mitochondrial complex I cybrids – cell-based, galactose medium, ATP luminescence, primary screen (AID 1645843;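 active means z-score of at least 1.8 in each of two replicates, scored against plate mean and spread of sample wells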;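 further: positive z means more ATP and so rescue of galactose-driven cybrid death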); conditions: complex I mutant cybrid cells, 72 h, stronger effect = higher value
[4] = stronger effect = lower value, cell number ratio, induced over uninduced
[5] = measured here: relative caspase fold change +Dox/-Dox
[6] = measured here: total cells with miR-34 induction, stronger effect = lower value
[7] = measured here: total cells without miR-34 induction

Row | SMILES | remaining activity [1] | fold change [2, 4] | fold change [2, 5] | cell count [2, 6] | cell count [2, 7] | z-score [3]
1 | Ic1cc(-c2ccccc2)ncn1 | 120% (inactive) | 0.965 (inactive) | 1.73 | 8200 | 8500 | 0.11 (inactive)
2 | N#Cc1cc2[nH]c(=O)c(=O)[nH]c2cc1[N+](=O)[O-] | 113% (inactive) | 0.891 (inactive) | 1.62 | 9010 | 10100 | 0.095 (inactive)
3 | CCc1ccccc1OC[C@@H](O)CN[C@H]1CCCc2ccccc21 | 106% (inactive) | 0.986 (inactive) | 0.799 | 4870 | 4940 | -0.74 (inactive)
4 | Oc1ccc(-c2nc3cc(O)cc(Br)c3o2)cc1 | 98.9% (inactive) | 0.904 (inactive) | 1.67 | 8500 | 9400 | 0.775 (inactive)
5 | CC(N)=NCCCC[C@H](N)C(=O)O | 91.3% (inactive) | 0.958 (inactive) | 0.902 | 8960 | 9350 | 0.135 (inactive)
6 | OC(c1ccccc1)C1CCN(CCc2ccccc2)CC1 (stereo not given) | 96.8% (inactive) | 0.917 (inactive) | 0.92 | 8660 | 9440 | -0.035 (inactive)
7 | CCCn1c(=O)c2[nH]c(-c3ccccc3)nc2n(CCC)c1=O | 113% (inactive) | 1.13 (inactive) | 0.687 | 4790 | 4230 | -0.115 (inactive)
8 | CNc1cc(OC)c(C(=O)N[C@@H]2CCN(Cc3ccccc3)[C@@H]2C)cc1Cl (racemic) | 104% (inactive) | 0.926 (inactive) | 1.02 | 8160 | 8810 | -0.56 (inactive)
9 | NC(=NCCc1ccc(I)cc1)SCCCC1CNCN1 (stereo not given) | 98% (inactive) | 1.01 (inactive) | 0.754 | 6720 | 6680 | -0.645 (inactive)
10 | Cc1ccc(S(=O)(=O)NCc2ccccc2)cc1 | 121% (inactive) | 0.861 (inactive) | 0.767 | 8330 | 9670 | -0.21 (inactive)
11 | CCOC(=O)NC[C@H](Cc1ccc(OCCc2nc(-c3ccccc3)oc2C)cc1)N/C(C)=C\C(=O)c1ccc(C(F)(F)F)cc1 | 105% (inactive) | 1.05 (inactive) | 1.05 | 5130 | 4910 | -0.305 (inactive)
12 | N[C@H](C(=O)O)c1ccc(O)c(C(=O)O)c1 | 98.7% (inactive) | 0.912 (inactive) | 0.711 | 8900 | 9760 | -0.325 (inactive)
13 | COc1ccc(NC(=O)c2ccc(-c3ccc(-c4noc(C)n4)cc3C)cc2)cc1OCCN(C)C | 128% (inactive) | 1.2 (inactive) | 1.18 | 1160 | 962 | -0.765 (inactive)
14 | COC(=O)C1=C(C)NC(C)=C(C(=O)NCCCN2CCC(c3ccccc3)(c3ccccc3)CC2)C1c1ccc([N+](=O)[O-])cc1 (stereo not given) | 98% (inactive) | 0.668 (active) | 1.88 | 294 | 441 | -0.7 (inactive)
15 | Cc1cc(C(=O)O)sc1C(N)C(=O)O (stereo not given) | 83.4% (inactive) | 0.995 (inactive) | 1.22 | 8770 | 8820 | 0.285 (inactive)
16 | O=C(O)c1ccc(-c2ccc3cc(C45CC6CC(CC(C6)C4)C5)c(O)cc3c2)cc1 | 87.5% (inactive) | 1.14 (inactive) | 1.52 | 1990 | 1740 | -0.695 (inactive)
17 | COC(=O)/C=C/c1cccc(N(Cc2ccc(-c3ccc(N(C)C)cc3)cc2)C(=O)C2CCCCC2)c1 | 97.3% (inactive) | 0.926 (inactive) | 1.8 | 7630 | 8240 | 0.225 (inactive)
18 | COc1ccc(-c2nc(C(=O)N3CCN(C)CC3)sc2-c2ccc(OC)cc2)cc1 | 116% (inactive) | 0.946 (inactive) and 0.989 (inactive) | 2.48 and 0.892 | 5370 and 9040 | 5680 and 9140 | -0.66 (inactive)
19 | OC1CCC(Nc2nc(-c3ccccc3)nc3[nH]ccc23)CC1 (stereo not given) | 112% (inactive) | 0.975 (inactive) | 1.31 | 8990 | 9220 | 1.67 (inactive)
20 | COc1cc2c(cc1OC)-c1cc3nc4ccccc4nc3n1C(C)(C)C2 | 119% (inactive) | 1.11 (inactive) | 0.782 | 4000 | 3590 | -0.79 (inactive)
21 | CC#CCOC(=O)C1=CCCN(C)C1 | 109% (inactive) | 0.936 (inactive) | 0.732 | 8580 | 9170 | -0.46 (inactive)
22 | CCC1(c2ncc[nH]2)Cc2ccccc2O1 (stereo not given) | 118% (inactive) | 0.963 (inactive) | 0.89 | 9330 | 9690 | 0.05 (inactive)
23 | COc1ccc(S(=O)(=O)N2c3ccc(Cl)cc3[C@](O)(c3ccccc3Cl)[C@@H]2C(=O)N2CCC[C@H]2C(N)=O)cc1OC | 97.7% (inactive) | 0.908 (inactive) | 1.22 | 8610 | 9480 | 0.855 (inactive)
24 | NC(C(=O)O)c1cc(O)cc(O)c1 (stereo not given) | 101% (inactive) | 0.987 (inactive) | 0.844 | 9310 | 9430 | -0.435 (inactive)
25 | c1ccc2sc(N3CCN(Cc4ccc5c(c4)OCO5)CC3)nc2c1 | 98.7% (inactive) | 0.958 (inactive) | 0.859 | 9100 | 9500 | -0.155 (inactive)
